PubChem BioAssay (Tox21)
Values joined by “and” are separate entries in the source; they are usually repeats but may differ in a detail not shown here. Equal values may be shown once. Records with an inconclusive call do not appear. Some compounds were tested as several samples or in several runs, with calls that do not always agree. Active and inactive are the calls of the source. Unless noted, calls follow the shape of the dose curve; as a rule, active = well fitted curve in the direction sought with a large enough effect in the repeat runs; inconclusive = weak or mixed curves; inactive = no such curve, though single readings can be large; an effect the other way counts as inactive or inconclusive.

Assays:
[1] = qHTS assay to identify aromatase inhibitors - cell viability counter screen (AID 743084);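 also: cells stimulated with testosterone during compound exposure; nearly all actives have a fitted effect of over 55% in size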
[2] = target: Aryl hydrocarbon receptor (Homo sapiens) (UniProt P35869); experiment: qHTS assay to identify small molecule that activate the aryl hydrocarbon receptor (AhR) signaling pathway (AID 743085); also: nearly all actives have a fitted effect of over 15% in size; also: potency is read from the fitted curve at half-maximal effect;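 as to activation: HG2L7.5c1 human HepG2 liver cells with stably integrated DRE-driven firefly reporter; series mostly up to about 70 µM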
How it was run: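 24 h compound exposure, 37C, HepG2-derived HG2L7.5c1 cells with DRE-responsive luciferase. Readouts: fluorescence viability, then luminescence at room temperature after 30 min.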

[3] = qHTS assay to identify small molecule that activate the aryl hydrocarbon receptor (AhR) signaling pathway - cell viability counter screen (AID 743086); also: nearly all actives have a fitted effect of over 45% in size; also: potency is read from the fitted curve at half-maximal effect
How it was run: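 Cytotoxicity counter screen: CellTiter-Fluor signal (30 min, 37 C) in 4000 HepG2 cells/well carrying the DRE-luciferase reporter, following 24 h compound exposure at 37 C.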

[4] = target: Peroxisome proliferator-activated receptor gamma (Homo sapiens) (UniProt P37231); experiment: qHTS assay to identify small molecule agonists of the peroxisome proliferator-activated receptor gamma (PPARg) signaling pathway (AID 743094; active = well fitted activation curve with a large enough effect in the signal ratio in the repeat runs, not every such curve was filed as active; the % refers to the signal ratio)
How it was run: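 Reporter activation was scored by fluorescence of cleaved LiveBLAzer B/G substrate (1 h, room temperature) in PPARg-bla HEK293H cells previously treated 17 h at 37C with DMSO-dissolved compounds.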

[5] = target: Peroxisome proliferator-activated receptor gamma (Homo sapiens) (UniProt P37231); experiment: qHTS assay to identify small molecule antagonists of the peroxisome proliferator-activated receptor gamma (PPARg) signaling pathway (AID 743191; calls by dose curve; also: series mostly up to about 63 µM; nearly all actives have a fitted effect of over 30% in size)
How it was run: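 Beta-lactamase reporter under UAS control in HEK293H PPARg-bla cells; compound treatment 17 h at 37C. Read-out: fluorescence intensity after 1 h room-temperature incubation with LiveBLAzer B/G FRET substrate.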

[6] = qHTS assay for small molecule agonists of the antioxidant response element (ARE) signaling pathway (AID 743202; active = well fitted activation curve with a large enough effect in the signal ratio in the repeat runs, not every such curve was filed as active; the % refers to the signal ratio; also: potency is read from the fitted curve at half-maximal effect)
How it was run: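 Beta-lactamase reporter activity, read as fluorescence intensity, reflects ARE/Nrf2 pathway induction in HepG2 cells after 16 h compound exposure at 37 C; substrate loading was 2 h at room temperature.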

[7] = qHTS assay for small molecule agonists of the antioxidant response element (ARE) signaling pathway - cell viability counter screen (AID 743203; calls by dose curve; also: nearly all actives have a fitted effect of over 55% in size)
How it was run: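 Viability counter screen: stably transfected ARE-bla HepG2 line, 16 hrs compound exposure at 37C/5% CO2, ATP-based CellTiter-Glo luminescence measured in the reporter wells.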

[8] = qHTS assay for small molecule activators of the heat shock response signaling pathway - cell viability counter screen (AID 743209); also: nearly all actives have a fitted effect of over 50% in size
How it was run: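 Viability of HSE-bla HeLa cells is measured with CellTiter-Glo in the wells already used for the reporter read. Compound exposure lasts 5 h at 37 C, and luminescence is read after 30 min at room temperature.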

[9] = qHTS assay for small molecule activators of the heat shock response signaling pathway (AID 743210; active = well fitted activation curve with a large enough effect in the signal ratio in the repeat runs, with a control signal flat, not every such curve was filed as active; the % refers to the signal ratio; also: potency is read from the fitted curve at half-maximal effect;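 as to activation: HeLa cells with beta-lactamase reporter driven by heat shock elements; series mostly up to about 63 µM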)
How it was run: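 Fluorescence from a cleaved B/G FRET substrate (2.5 h, room temp) reports HSE-driven beta-lactamase in HeLa cells treated 5 h at 37 C with DMSO-dissolved compounds.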

[10] = qHTS assay to identify small molecule agonists of the peroxisome proliferator-activated receptor delta (PPARd) signaling pathway - cell viability counter screen (AID 743211); also: nearly all actives have a fitted effect of over 55% in size
How it was run: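 Luminescent ATP viability assay (CellTiter-Glo, 30 min RT) in UAS-bla HEK293H cells carrying the PPAR delta reporter construct, 3000 cells/well, after a 17 h compound treatment at 37 C.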

[11] = target: Peroxisome proliferator-activated receptor delta (Homo sapiens) (UniProt Q03181); experiment: qHTS assay to identify small molecule agonists of the peroxisome proliferator-activated receptor delta (PPARd) signaling pathway (AID 743212; calls by dose curve;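 also: HEK293H cells with PPARd UAS beta-lactamase reporter GeneBLAzer system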)
How it was run: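 Steps: seed PPARd-bla HEK293H cells; incubate 5 h, 37 C, 5% CO2; add compounds in DMSO; incubate, 37 C; add LiveBLAzer B/G FRET substrate; hold 2 h at room temperature; measure fluorescence.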

[12] = qHTS assay to identify small molecule antagonists of the peroxisome proliferator-activated receptor delta (PPARd) signaling pathway - cell viability counter screen (AID 743213); also: nearly all actives have a fitted effect of over 50% in size; also: potency is read from the fitted curve at half-maximal effect
How it was run: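 Same-well viability: cells pre-incubated 5 h, dosed with compound plus 300 nM L165041, kept 17 h at 37 C, FRET substrate 2 h RT, then CellTiter-Glo 30 min RT and luminescence.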

[13] = target: Peroxisome proliferator-activated receptor delta (Homo sapiens) (UniProt Q03181); experiment: qHTS assay to identify small molecule antagonists of the peroxisome proliferator-activated receptor delta (PPARd) signaling pathway (AID 743215; active = well fitted inhibition curve with a large enough effect in the signal ratio in the repeat runs, not every such curve was filed as active; the % refers to the signal ratio;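 also: cells stimulated with agonist L165041 at 300 nM final during compound exposure; series mostly up to about 62 µM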)
How it was run: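 Plated HEK293H PPARd-bla cells rested 5 h at 37 C and 5% CO2. Compound, then agonist L165041 at 300 nM final, was added; 17 h at 37 C followed. Substrate loading, 2 h room temperature, fluorescence measured.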

[14] = qHTS assay to identify small molecule agonists of the farnesoid-X-receptor (FXR) signaling pathway - cell viability counter screen (AID 743218); also: nearly all actives have a fitted effect of over 45% in size
How it was run: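 Viability of FXR-bla HEK 293T cells is measured by ATP-based CellTiter-Glo luminescence following 16 h compound treatment at 37 C and a prior 2 h room-temperature beta-lactamase substrate step.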

[15] = qHTS assay to identify small molecule antagonists of the farnesoid-X-receptor (FXR) signaling pathway - cell viability counter screen (AID 743221; active = well fitted cell-killing curve with a large enough effect in the repeat runs, not every such curve was filed as active; also: nearly all actives have a fitted effect of over 50% in size)
How it was run: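 In GeneBLAzer FXR-UAS-bla HEK 293T cells stimulated with 50 uM chenodeoxycholic acid (final), compounds acted for 16 h at 37 C. Viability was assessed afterwards by CellTiter-Glo luminescence.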

[16] = target: Vitamin D3 receptor (Homo sapiens) (UniProt P11473); experiment: qHTS assay to identify small molecule agonists of the vitamin D receptor (VDR) signaling pathway (AID 743222; calls by dose curve)
How it was run: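 Fluorescence from cleaved LiveBLAzer B/G FRET substrate served as readout. VDR-bla cells had been treated 16 h at 37C with test compounds in DMSO, following a 4 h settling period, and substrate was loaded for 2 h at RT.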

[17] = target: Vitamin D3 receptor (Homo sapiens) (UniProt P11473); experiment: qHTS assay to identify small molecule antagonists of the vitamin D receptor (VDR) signaling pathway (AID 743223; active = well fitted inhibition curve with a large enough effect in the signal ratio in the repeat runs, not every such curve was filed as active; the % refers to the signal ratio)
How it was run: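 Agonist 1alpha,25-dihydroxyvitamin D3 (3 nM in well) was added with each compound to VDR-bla cells preincubated 4 h. Cells stood 16 h at 37C, then FRET substrate 2 h at room temperature; fluorescence intensity recorded.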

[18] = qHTS assay to identify small molecule antagonists of the peroxisome proliferator-activated receptor gamma (PPARg) signaling pathway - cell viability counter screen (AID 743194); also: nearly all actives have a fitted effect of over 55% in size
How it was run: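 Viability was measured as CellTiter-Glo luminescence in GeneBLAzer PPARg UAS-bla HEK293H cells. These cells had been exposed 17 h at 37 C to compounds together with rosiglitazone at 50 nM final, with the beta-lactamase readout taken in the same wells.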

[19] = target: Bile acid receptor (Homo sapiens) (UniProt Q96RI1); experiment: qHTS assay to identify small molecule antagonists of the farnesoid-X-receptor (FXR) signaling pathway (AID 743217; active = well fitted inhibition curve with a large enough effect in the signal ratio in the repeat runs, not every such curve was filed as active; the % refers to the signal ratio)
How it was run: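 Screen of the Tox21 10K library in quantitative HTS format using FXR-UAS-bla HEK 293T reporter cells. Agonist chenodeoxycholic acid, 50 uM final, added with compounds; 16 h incubation at 37 °C; beta-lactamase FRET fluorescence measured.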

[20] = target: Bile acid receptor (Homo sapiens) (UniProt Q96RI1); experiment: qHTS assay to identify small molecule agonists of the farnesoid-X-receptor (FXR) signaling pathway (AID 743220; active = well fitted activation curve with a large enough effect in the signal ratio in the repeat runs, not every such curve was filed as active; the % refers to the signal ratio)
How it was run: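 FXR-UAS-bla HEK 293T cells carrying a UAS-driven beta-lactamase reporter were plated for 5 h at 37C/5% CO2, then exposed to DMSO-dissolved Tox21 10K compounds for 16 h at 37C. A LiveBLAzer B/G FRET substrate was loaded for 2 h at room temperature before fluorescence reading.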

Measured: Potency

Sequence of Peroxisome proliferator-activated receptor gamma (Homo sapiens) (P37231 whole entry, looked up): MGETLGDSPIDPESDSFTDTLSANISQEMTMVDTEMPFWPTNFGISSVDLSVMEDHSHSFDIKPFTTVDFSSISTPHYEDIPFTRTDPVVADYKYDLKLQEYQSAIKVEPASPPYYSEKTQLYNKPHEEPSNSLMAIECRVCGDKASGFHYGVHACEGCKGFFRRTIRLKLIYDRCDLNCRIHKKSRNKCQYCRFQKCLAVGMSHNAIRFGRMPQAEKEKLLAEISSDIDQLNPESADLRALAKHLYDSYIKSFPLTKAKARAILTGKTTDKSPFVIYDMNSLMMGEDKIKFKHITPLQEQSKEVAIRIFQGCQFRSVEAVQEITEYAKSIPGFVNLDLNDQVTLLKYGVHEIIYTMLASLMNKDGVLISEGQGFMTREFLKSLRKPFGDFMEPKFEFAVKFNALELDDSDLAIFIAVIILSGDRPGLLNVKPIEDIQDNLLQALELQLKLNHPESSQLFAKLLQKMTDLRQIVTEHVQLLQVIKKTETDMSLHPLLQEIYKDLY
Sequence of Peroxisome proliferator-activated receptor delta (Homo sapiens) (Q03181 whole entry, looked up): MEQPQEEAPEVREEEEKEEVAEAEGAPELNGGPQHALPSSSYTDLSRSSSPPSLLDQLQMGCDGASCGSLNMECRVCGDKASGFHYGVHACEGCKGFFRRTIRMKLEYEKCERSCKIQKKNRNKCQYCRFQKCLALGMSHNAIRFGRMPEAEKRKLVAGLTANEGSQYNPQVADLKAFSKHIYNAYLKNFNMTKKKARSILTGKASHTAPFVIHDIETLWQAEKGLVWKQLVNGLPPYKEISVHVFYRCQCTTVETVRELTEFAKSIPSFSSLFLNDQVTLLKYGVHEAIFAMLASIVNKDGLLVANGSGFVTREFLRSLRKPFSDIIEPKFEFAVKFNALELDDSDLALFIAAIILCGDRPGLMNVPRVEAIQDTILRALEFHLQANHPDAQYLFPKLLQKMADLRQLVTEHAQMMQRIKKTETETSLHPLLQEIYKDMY
Sequence of Vitamin D3 receptor (Homo sapiens) (P11473 whole entry, looked up): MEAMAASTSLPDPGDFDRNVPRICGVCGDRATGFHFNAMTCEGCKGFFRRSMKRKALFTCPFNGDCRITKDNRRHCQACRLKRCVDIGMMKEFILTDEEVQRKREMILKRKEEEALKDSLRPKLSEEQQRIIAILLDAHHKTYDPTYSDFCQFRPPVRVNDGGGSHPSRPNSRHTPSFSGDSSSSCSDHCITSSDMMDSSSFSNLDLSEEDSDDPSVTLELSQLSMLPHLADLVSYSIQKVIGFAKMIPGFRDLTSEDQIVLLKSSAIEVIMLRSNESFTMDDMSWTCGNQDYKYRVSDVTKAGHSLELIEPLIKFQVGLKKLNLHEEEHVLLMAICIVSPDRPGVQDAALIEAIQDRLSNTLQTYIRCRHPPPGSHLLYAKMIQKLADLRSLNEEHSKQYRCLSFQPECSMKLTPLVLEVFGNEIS
Sequence of Bile acid receptor (Homo sapiens) (Q96RI1 whole entry, looked up): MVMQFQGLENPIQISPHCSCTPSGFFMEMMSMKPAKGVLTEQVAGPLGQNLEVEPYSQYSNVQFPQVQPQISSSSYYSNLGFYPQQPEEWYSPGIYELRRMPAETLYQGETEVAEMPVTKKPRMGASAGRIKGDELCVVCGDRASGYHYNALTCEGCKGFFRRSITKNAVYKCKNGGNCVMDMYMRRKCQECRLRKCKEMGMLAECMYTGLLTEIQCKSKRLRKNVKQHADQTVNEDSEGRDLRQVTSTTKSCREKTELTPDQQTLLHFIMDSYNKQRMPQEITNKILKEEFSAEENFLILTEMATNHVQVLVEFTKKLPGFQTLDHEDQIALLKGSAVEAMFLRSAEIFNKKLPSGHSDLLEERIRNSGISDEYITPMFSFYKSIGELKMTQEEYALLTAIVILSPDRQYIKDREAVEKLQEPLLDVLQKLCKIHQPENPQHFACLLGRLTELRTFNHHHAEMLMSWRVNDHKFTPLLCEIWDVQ
Sequence of Aryl hydrocarbon receptor (Homo sapiens) (P35869 whole entry, looked up): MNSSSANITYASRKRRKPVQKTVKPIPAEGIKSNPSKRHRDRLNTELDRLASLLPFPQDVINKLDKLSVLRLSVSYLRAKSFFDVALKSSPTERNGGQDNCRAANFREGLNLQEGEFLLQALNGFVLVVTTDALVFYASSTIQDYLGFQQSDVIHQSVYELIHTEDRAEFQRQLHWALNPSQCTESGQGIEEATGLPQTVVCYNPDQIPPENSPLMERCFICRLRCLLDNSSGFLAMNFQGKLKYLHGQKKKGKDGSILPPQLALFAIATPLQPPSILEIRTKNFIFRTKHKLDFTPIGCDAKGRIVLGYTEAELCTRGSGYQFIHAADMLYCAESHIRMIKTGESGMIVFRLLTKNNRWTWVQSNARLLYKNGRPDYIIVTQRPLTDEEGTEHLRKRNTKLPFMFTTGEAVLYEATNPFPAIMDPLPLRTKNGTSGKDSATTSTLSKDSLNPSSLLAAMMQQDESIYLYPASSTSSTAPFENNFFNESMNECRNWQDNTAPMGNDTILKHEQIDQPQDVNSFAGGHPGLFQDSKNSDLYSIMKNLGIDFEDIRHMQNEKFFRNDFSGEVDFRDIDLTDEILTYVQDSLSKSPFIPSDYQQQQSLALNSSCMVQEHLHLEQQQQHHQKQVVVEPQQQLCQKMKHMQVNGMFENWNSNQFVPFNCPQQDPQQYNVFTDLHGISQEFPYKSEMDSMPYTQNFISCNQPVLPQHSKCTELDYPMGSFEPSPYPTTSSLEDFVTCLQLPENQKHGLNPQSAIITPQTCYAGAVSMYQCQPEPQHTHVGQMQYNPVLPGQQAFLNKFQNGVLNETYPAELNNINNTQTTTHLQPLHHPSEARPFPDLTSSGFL

Clc1nc(Cl)c(Cl)c(Cl)c1Cl
active: [6] 7.74 µM
not listed: [18] | [19] | [20]
inactive: all other assays above

Brc1cc(Oc2cc(Br)c(Br)c(Br)c2Br)c(Br)c(Br)c1Br
55.2 µM (active) and inactive: [12]
not listed: [6] | [9] | [16] | [17] | [19] | [20]
inactive: all other assays above

CCOCCOCCO
not listed: [16] | [17] | [18] | [19] | [20]
inactive: all other assays above

Cc1ncc[nH]1
inactive and 48.5 µM (active): [2]
not listed: [6] | [13] | [18]
inactive: all other assays above

Nc1ccc(Cl)cc1Cl
not listed: [6] | [16] | [17] | [18]
inactive: all other assays above

NNc1ccc(C(=O)O)cc1
not listed: [9] | [19] | [20]
inactive: all other assays above

O=S(=O)(O)c1ccc(O)cc1
not listed: [6] | [13] | [19] | [20]
inactive: all other assays above

c1cc(-c2ccncc2)ccn1
not listed: [6] | [9] | [13] | [18] | [19] | [20]
inactive: all other assays above

C=C(C)C(=O)OCCOC(=O)C(=C)C
not listed: [12] | [13] | [18] | [19] | [20]
inactive: all other assays above

S=C(NC1CCCCC1)NC1CCCCC1
active: [9] 9.23 µM and 13.8 µM
inactive and 17.2 µM (active): [3]
inactive: [1] | [2] | [4] | [5] | [7] | [11] | [14] | [15] | [16] | [17]

O=c1oc(=O)c2cc3c(=O)oc(=O)c3cc12
active: [6] 2.73 µM
not listed: [13] | [14] | [19] | [20]
inactive: all other assays above

OCCO
not listed: [6]
inactive: all other assays above

Cc1c(OCC(F)(F)F)ccnc1CS(=O)c1nc2ccccc2[nH]1 (centres undefined)
active: [2] 4.22 µM and 19.3 µM | [6] 8.41 µM
not listed: [9] | [13] | [16] | [17]
inactive: all other assays above

Cc1ccc(C)c(O)c1C
not listed: [9] | [19] | [20]
inactive: all other assays above

CC(CCC(=O)O)(c1ccc(O)cc1)c1ccc(O)cc1
not listed: [6] | [9]
inactive: all other assays above

COc1ccc(OC)c(C(O)CNC(=O)CN)c1 (centres undefined)
not listed: [9] | [13]
inactive: all other assays above

CCC(C)OC(=O)c1ccc(O)cc1 (centres undefined)
not listed: [6] | [19] | [20]
inactive: all other assays above
